Hit rate of the full screen: of about 190,000 compounds, about 810 (0.43%) were called active. This excerpt belongs to a sample that is enriched for actives. Unmarked numbers belong to inactive results. Cut-off read from the data, not from the text of the source: active = inhibition above about 50%; inactive = the rest.
What follows are compounds tested against Mannose-6-phosphate isomerase (Homo sapiens) (UniProt P34949) (assay: MPI enzyme activity inhibition – biochemical, fluorescence intensity, coupled assay, primary screen (AID 1209;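 note: plate controls were DMSO vehicle for no effect and wells lacking substrate for full effect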)). Details: purified PMI enzyme, at 20 µM, hits give high values.
Mannose-6-phosphate isomerase (Homo sapiens), sequence (P34949 whole entry, looked up): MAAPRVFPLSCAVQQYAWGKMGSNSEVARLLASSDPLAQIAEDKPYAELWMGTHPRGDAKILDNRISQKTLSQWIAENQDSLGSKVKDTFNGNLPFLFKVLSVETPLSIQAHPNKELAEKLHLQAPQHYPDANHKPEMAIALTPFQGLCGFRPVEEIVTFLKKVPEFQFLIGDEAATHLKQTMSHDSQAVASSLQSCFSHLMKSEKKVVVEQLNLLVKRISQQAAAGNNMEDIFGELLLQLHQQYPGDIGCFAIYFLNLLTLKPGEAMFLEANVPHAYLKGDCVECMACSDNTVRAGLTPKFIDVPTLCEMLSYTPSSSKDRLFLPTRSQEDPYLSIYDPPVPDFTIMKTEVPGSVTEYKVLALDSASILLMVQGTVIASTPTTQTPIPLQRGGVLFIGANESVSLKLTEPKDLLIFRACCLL

| SMILES | inhibition |
| --- | --- |
| O=C(NNc1ccccn1)C(c1ccccc1)c1ccccc1 | 50.2% (active) |
| O=C(CS(=O)(=O)c1cn(Cc2cccc(F)c2)c2ccccc12)N1CCOCC1 | 5.3% |
| CC(C)c1ccc(CN2CC(C(=O)O)CC2=O)cc1 (stereo not drawn) | -7% |
| COc1ccc(NC(=O)c2ccc(S(=O)(=O)N3CCOCC3)cc2)c(OC)c1 | 7.2% |
| CCC(Sc1nc2ncnc(N)c2[nH]1)C(=O)O (stereo not drawn) | 64.8% (active) |
| CCOc1ccccc1C(=O)Nc1cc(Cl)ccc1O | 14.5% |
| C[N+](C)(C)CCCNC(=O)c1ccc(/C=N/O)nc1 | 83.5% (active) |
| c1ccc(C2=Nn3c(nnc3-c3ccco3)SC2)cc1 | 75.6% (active) |
| O=[N+]([O-])c1cc(-c2ncccn2)cs1 | -13.4% |
| CC1(C)CNc2cc(N)ccc2S1 | 82.8% (active) |
| CCOC(=O)c1sc(=S)n(-c2cc(F)ccc2F)c1N | 37.9% |
| CC(C)(C(=O)O)n1cncn1 | -17.9% |
| CCn1c(C)c(CS(=O)(=O)c2ccccc2)[nH]c1=O | 85.5% (active) |
| CCOC(=O)c1sc(NC(=O)CSc2nnnn2-c2ccc(C)cc2)c(C(=O)OCC)c1C | 12.2% |
| Cc1ccc(-n2[nH]c(C)c(C=Nc3ccc4[nH]c(=O)[nH]c4c3)c2=O)cc1 | 16.2% |
| NC(=O)c1ccc(C(=O)c2ccc([N+](=O)[O-])cc2)cc1 | -7.1% |
| O=C(NC(=S)Nc1cc(S(=O)(=O)N2CCOCC2)ccc1N1CCOCC1)c1ccco1 | 3.9% |
| COc1ccc(Nc2nc(C)cc(=O)[nH]2)cc1 | 5.6% |
| CCn1c(CCc2ccccc2)n[nH]c1=S | -3% |
| CCCSc1cc(NCCOC(C)=O)c([N+](=O)[O-])c2nonc12 | 27.6% |
| Cc1ccccc1OCC(=O)N(Cc1ccc(N(C)C)cc1)C1CCS(=O)(=O)C1 (stereo not drawn) | 3.1% |
| COc1ccc2c(c1)-c1nc(NC(=O)c3cccs3)sc1CC2 | 26.3% |
| Cc1cc(NC(=O)C(C)C)ncc1NC(=O)c1ccccn1 | 0.2% |
| COCC(C)NC(=O)/C=C/c1ccc(OC)cc1 (stereo not drawn) | 9.4% |
| CN(CCO)c1cc(N2CCCCC2)c2nonc2c1[N+](=O)[O-] | -0.9% |
| COCc1c(C#N)c(NCCc2ccccc2)nc(C)c1[N+](=O)[O-] | 11.3% |
| CCc1sc(C(=O)Nc2ccsc2C(=O)OC)cc1Br | -4.6% |
| Cc1sc(/N=C/c2c(O)ccc3ccccc23)c(C#N)c1C | -6% |

From PubChem BioAssay AID1209 (Sanford-Burnham Center for Chemical Genomics, 2008)
